Among the data in PubChem BioAssay (NCI) are growth values, retold here.

What all share (assay): NCI-60 one-dose screen, 48 h (100 = growth as untreated, 0 = no growth, -100 = all killed)
What all share (conditions): 10 µM unless noted

Test [1] concerns DU-145 prostate.
The subject of test [2] is K-562 leukemia.
For test [3], the system named is MALME-3M melanoma.
The test system of test [4] is MDA-MB-231 breast.
Test [5] concerns RXF 393 renal.
The subject of test [6] is SF-268 CNS.
Test [7] relates to SF-295 CNS.
The subject of test [8] is SF-539 CNS.
For test [9], the system named is UACC-257 melanoma.
Test [10] concerns M14 melanoma.
Test [11] relates to HCT-15 colon.
The subject of test [12] is HT29 colon.
For test [13], the system named is SNB-75 CNS.
The subject of test [14] is SNB-19 CNS.
In test [15] the test system is U251 CNS.
Test [16] relates to PC-3 prostate.
For test [17], the system named is SK-MEL-5 melanoma.
The subject of test [18] is LOX IMVI melanoma.
The subject of test [19] is SK-MEL-28 melanoma.
Test [20] has as its system UACC-62 melanoma.

Structures are written as SMILES. This is part of a sample that, as a whole, favours compounds with a hit. Of some 83,000 tested, about 20% had one in any assay.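 Single-dose data. Exposure time 48 hours. Values below 10 considered active.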 Unmarked numbers belong to inactive results. Activity calls are given as the source filed them.

Regarding `NS(=O)(=O)Oc1ccc(-c2sc3cc(O)ccc3c2C(=O)c2ccc(OCCN3CCCCC3)cc2)cc1`, the growth in test [1] was 51.2%; in test [2], 14.1%; in test [3], 63.7%; in test [4], 72%; in [5], 66.8%; in test [6] it was 68.4%. In addition, the growth in test [7] is 48.1%; in [8], 62.8%; in test [9], -44.2% (active); in [10], -17% (active); in test [11], 36.2%; in [12], 0.722% (active). The growth in test [13] was 39.6%; in test [14] it was 78.2%; in [15], 21.9%; in test [16], 69.9%; in test [17] it was 46.2%; in [18] it was 34.4%. For the same compound, in test [19], the growth was 23.6%.
With `CCN(CC)CCOC(=O)N1c2ccccc2Sc2ccccc21`, the growth is 99.9% in [1]; 90.7% in [2]; 91.4% in test [3]; 81.9% in test [4]; 98.3% in [5]; 102% in test [6]. The growth is 93.8% in [7]; 100% in test [8]; 102% in test [9]; 93.4% in test [10]; 102% in [11]; 84.2% in test [13]. For the same compound, the growth in [14] was 97.8%; in test [15], 91.8%; in test [16], 68.8%; in test [17] it was 94.2%; in test [20] it was 91%; in test [18], 96.7%. Besides, in [19], the growth is 101%.
`CCN1CCN(c2ccc(Nc3cc(-c4cccnc4Nc4c(Cl)c(OC)cc(OC)c4Cl)ncn3)cc2)CC1`: the growth is 62.9% in test [1]; 44.5% in [2]; 76.2% in test [3]; 85.8% in [4]; 34.3% in test [5]; 65.1% in test [6]. The growth in [7] was 79.5%; in [8] it was 47.1%; in [9] it was 91.6%; in test [10] it was 72.9%; in test [11], 63.3%; in test [12] it was 31.9%. The growth in test [13] is 42.8%; in [14] it was 81%; in test [15], 71.6%; in test [16] it was 55.3%; in test [17] it was 74%; in [18], 44.7%. Moreover, in test [19], the growth is 100%.
For `[2H]c1nc(Nc2ncc(F)c(-c3cc(F)c4nc(C)n(C(C)C)c4c3)n2)c([2H])c([2H])c1CN1CCN(C([2H])([2H])C([2H])([2H])[2H])CC1`, the growth is 66.2% in test [1]; 49.6% in [2]; 79.5% in test [3]; 65.2% in [4]; 1.53% (active) in [5]; 64.5% in test [6]. In addition, the growth is 57.8% in [7]; 72.1% in [8]; 52.3% in test [9]; 47.5% in test [10]; 39.8% in test [11]; 34.6% in [12]. Further, the growth was 33.9% in [13]; 65.5% in [14]; 42.2% in test [15]; 44.2% in test [16]; 41.8% in test [17]; 39.1% in test [18]. In addition, the growth in test [19] is 70.3%.
In the case of `CN=C1C=CC(=C(c2ccc(N(C)C)cc2)c2ccc(N(C)C)cc2)C=C1`, the growth in [1] is -6.79% (active); in test [2] it was 2.18% (active); in test [3], -56.6% (active); in test [4], -46.9% (active); in test [5], -50.8% (active); in [6], -56.5% (active). The growth is -30.4% (active) in test [7]; -38.3% (active) in test [8]; -43% (active) in [9]; -65.4% (active) in test [10]; 7.06% (active) in test [11]; -37.2% (active) in [12]. The growth was -26.7% (active) in test [13]; 3.16% (active) in test [14]; -57.5% (active) in [15]; 2.74% (active) in test [16]; -98.5% (active) in test [17]; -59.3% (active) in [18]. Further, in [19], the growth was -44.9% (active).
With `N=c1ccn2c(n1)OC1C(O)C(CO)OC12` (configuration not stated), the growth in [1] was 11.7%; in test [2] it was 94.5%; in test [3], 43.5%; in test [4], 91.7%; in test [5] it was 28.7%; in test [6] it was 40.9%. Also, the growth in test [7] is 36.7%; in [8] it was 25.1%; in [9], 54.6%; in test [10], -25.5% (active); in test [11], 49.9%; in test [12] it was 34.4%. Further, the growth was 11.4% in [13]; 44% in [14]; 37.7% in [15]; 45.9% in test [17]; 43.9% in test [20]; 10.3% in [18]. In addition, the growth in [19] was 53.3%.
For the compound `O=C(Nc1ccccn1)[C@H](O)[C@@H](O)C(=O)N1CCOCC1`, the growth was 106% in test [1]; 115% in test [2]; 114% in [3]; 100% in [4]; 119% in [5]; 106% in [6]. Further, the growth was 109% in test [7]; 107% in test [8]; 101% in [9]; 103% in [10]; 107% in [11]; 104% in test [12]. Besides, the growth in test [13] was 121%; in test [14] it was 102%; in test [15] it was 96.1%; in test [16], 94%; in [17] it was 99.3%; in test [18], 104%. The growth in test [19] is 114%.
As for `NC(=Nc1ccc(N)cc1)C(N)=Nc1ccc(N)cc1`, the growth in test [1] is 106%; in test [2], 81.7%; in test [3] it was 135%; in test [4] it was 93.5%; in test [5], 84.1%; in test [6], 104%. Moreover, the growth in [7] was 111%; in [8], 96.9%; in test [9], 31.8%; in [10], 99.7%; in test [11] it was 98.5%; in test [12], 113%. Besides, the growth in test [13] was 91.8%; in test [14] it was 102%; in [15] it was 101%; in test [17], 98.7%; in test [20] it was 104%; in test [18], 97.2%. In addition, the growth in [19] is 117%.
